# Source: paper PMC7862700, “An all-to-all approach to the identification of sequence-specific readers for epigenetic DNA modifications on cytosine”
# What was measured:
# Assay in all cases: DAPPL (digital affinity profiling via proximity ligation, sequencing); 10 mM Tris-HCl pH 7.5, 50 mM NaCl, 1 mM DTT, 4% glycerol, room temperature, 30 min; GST-TFs on glutathione beads, 16-mer random dsDNA library, 0.1% formaldehyde crosslink after washing; high values mean tight binding
# FLI1 = biological target: T1, FLI1 (Homo sapiens, UniProt Q01543 1-452); conditions: protein: recombinant; tags: N-terminal GST; dsDNA, one strand shown
# T1 sequence: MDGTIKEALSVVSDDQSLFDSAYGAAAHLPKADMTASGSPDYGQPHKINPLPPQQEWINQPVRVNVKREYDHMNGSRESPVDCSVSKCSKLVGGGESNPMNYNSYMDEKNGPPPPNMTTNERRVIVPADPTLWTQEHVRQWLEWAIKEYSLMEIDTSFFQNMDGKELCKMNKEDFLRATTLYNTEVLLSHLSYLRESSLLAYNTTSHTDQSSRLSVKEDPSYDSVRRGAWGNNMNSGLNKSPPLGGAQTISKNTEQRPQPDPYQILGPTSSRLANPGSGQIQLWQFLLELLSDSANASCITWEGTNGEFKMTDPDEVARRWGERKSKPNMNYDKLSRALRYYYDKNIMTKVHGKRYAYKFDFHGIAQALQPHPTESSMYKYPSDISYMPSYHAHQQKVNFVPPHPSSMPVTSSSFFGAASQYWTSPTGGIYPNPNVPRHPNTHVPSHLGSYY
# In short: (§1)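 A tag-only sample was pooled with DNA-barcoded human transcription factors that had been expressed in yeast as GST fusions and captured on glutathione beads. The pools were incubated for 30 min at room temperature with 200 nmole of a random double-stranded 16-mer DNA library in Tris/NaCl/DTT/glycerol buffer, then washed, crosslinked with 0.1% formaldehyde, proximity-ligated (BsaI/T4 ligase, 1 h, 37 °C), PCR-amplified and sequenced on an Illumina NextSeq500. Binding signal is each hexamer's read frequency for a factor divided by its frequency for the tag-only sample.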
# ELK1 = biological target: T2, ELK1 (Homo sapiens, UniProt P19419 1-428); conditions: protein: recombinant; tags: N-terminal GST; dsDNA, one strand shown
# T2 sequence: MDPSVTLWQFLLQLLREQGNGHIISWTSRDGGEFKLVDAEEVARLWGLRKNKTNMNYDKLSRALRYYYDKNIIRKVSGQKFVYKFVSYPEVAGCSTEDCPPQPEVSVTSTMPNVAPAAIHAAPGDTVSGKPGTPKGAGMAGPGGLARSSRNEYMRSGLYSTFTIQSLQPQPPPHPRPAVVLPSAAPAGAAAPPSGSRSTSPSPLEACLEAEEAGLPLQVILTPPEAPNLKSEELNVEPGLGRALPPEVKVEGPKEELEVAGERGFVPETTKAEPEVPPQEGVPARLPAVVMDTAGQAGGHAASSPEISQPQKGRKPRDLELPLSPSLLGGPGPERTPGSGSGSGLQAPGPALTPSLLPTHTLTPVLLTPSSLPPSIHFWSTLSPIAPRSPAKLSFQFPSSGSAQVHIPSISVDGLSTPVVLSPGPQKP
# In short: as §1
# GABPA = biological target: T3, GABPA (Homo sapiens, UniProt Q06546 1-454); conditions: protein: recombinant; tags: N-terminal GST; dsDNA, one strand shown
# T3 sequence: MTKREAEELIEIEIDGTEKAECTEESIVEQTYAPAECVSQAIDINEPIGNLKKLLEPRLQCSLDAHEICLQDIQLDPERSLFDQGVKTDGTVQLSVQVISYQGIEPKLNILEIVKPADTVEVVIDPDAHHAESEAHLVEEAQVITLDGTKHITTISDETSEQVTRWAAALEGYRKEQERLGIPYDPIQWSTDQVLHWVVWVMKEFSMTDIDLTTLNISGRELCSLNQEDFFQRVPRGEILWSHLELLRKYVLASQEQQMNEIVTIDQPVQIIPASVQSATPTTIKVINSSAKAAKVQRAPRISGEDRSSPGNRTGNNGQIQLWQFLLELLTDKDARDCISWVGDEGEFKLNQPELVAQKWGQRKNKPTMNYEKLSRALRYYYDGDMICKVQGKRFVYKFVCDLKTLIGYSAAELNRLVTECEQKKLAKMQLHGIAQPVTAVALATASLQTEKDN
# In short: as §1
# ERG = biological target: T4, ERG (Homo sapiens, UniProt P11308 1-479); conditions: protein: recombinant; tags: N-terminal GST; dsDNA, one strand shown
# T4 sequence: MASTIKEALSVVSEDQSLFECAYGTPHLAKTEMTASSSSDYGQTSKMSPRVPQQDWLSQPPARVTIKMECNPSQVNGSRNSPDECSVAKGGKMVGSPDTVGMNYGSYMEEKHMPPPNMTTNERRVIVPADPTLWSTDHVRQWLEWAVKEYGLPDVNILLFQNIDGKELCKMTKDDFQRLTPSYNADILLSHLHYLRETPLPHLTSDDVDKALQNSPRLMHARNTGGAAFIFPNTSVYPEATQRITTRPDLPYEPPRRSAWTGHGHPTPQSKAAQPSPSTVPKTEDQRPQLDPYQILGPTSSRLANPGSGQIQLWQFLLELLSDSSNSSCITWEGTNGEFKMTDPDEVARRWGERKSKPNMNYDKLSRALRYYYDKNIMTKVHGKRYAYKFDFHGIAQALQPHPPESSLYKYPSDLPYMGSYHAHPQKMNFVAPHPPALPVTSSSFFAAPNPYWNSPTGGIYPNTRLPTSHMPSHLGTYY
# In short: as §1
# ELF1 = ELF1 (Homo sapiens, UniProt P32519 1-619); conditions: protein: recombinant; tags: N-terminal GST; dsDNA, one strand shown
# ELF1, sequence (P32519 whole entry): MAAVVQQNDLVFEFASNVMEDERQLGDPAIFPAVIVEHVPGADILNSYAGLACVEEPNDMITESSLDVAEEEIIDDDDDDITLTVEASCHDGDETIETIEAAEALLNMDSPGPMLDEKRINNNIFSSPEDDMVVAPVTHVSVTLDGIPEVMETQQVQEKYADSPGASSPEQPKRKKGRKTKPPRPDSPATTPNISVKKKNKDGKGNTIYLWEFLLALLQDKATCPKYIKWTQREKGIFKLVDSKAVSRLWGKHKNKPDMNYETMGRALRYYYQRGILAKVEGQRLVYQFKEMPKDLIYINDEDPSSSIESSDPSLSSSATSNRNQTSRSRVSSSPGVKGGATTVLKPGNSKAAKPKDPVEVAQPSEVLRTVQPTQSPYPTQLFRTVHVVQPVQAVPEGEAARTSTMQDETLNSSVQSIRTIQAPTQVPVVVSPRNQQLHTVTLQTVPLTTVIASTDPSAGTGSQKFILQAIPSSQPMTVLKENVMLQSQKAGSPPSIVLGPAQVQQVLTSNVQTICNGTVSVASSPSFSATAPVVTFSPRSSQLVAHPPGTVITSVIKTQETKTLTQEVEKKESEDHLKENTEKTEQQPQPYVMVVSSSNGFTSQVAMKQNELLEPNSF
# In short: as §1
# EHF = biological target: T5, EHF (Homo sapiens, UniProt Q9NZC4 1-300); conditions: protein: recombinant; tags: N-terminal GST; dsDNA, one strand shown
# T5 sequence: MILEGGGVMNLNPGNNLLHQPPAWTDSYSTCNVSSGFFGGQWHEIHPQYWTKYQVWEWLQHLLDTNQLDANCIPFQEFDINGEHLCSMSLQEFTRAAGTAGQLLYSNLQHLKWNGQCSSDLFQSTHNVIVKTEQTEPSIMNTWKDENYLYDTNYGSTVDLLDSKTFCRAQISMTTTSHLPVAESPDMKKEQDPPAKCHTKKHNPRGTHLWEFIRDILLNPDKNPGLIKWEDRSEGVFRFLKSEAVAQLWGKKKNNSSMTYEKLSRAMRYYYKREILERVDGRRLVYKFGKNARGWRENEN
# In short: as §1
# SPI1 = SPI1 (Homo sapiens, UniProt P17947 1-270); conditions: protein: recombinant; tags: N-terminal GST; dsDNA, one strand shown
# In short: as §1
# SPIB = SPIB (Homo sapiens, UniProt Q01892 1-262); conditions: protein: recombinant; tags: N-terminal GST; dsDNA, one strand shown
# SPIB, sequence (Q01892 whole entry): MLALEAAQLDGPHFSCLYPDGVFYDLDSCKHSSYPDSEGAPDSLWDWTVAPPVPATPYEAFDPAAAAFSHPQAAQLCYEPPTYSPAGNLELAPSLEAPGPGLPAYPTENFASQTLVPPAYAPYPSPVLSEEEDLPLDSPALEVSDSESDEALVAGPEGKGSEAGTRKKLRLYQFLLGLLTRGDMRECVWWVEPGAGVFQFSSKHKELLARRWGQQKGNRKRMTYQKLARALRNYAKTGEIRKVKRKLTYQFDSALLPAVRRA
# In short: as §1
# ELK3 = biological target: T6, ELK3 (Homo sapiens, UniProt P41970 1-407); conditions: protein: recombinant; tags: N-terminal GST; dsDNA, one strand shown
# T6 sequence: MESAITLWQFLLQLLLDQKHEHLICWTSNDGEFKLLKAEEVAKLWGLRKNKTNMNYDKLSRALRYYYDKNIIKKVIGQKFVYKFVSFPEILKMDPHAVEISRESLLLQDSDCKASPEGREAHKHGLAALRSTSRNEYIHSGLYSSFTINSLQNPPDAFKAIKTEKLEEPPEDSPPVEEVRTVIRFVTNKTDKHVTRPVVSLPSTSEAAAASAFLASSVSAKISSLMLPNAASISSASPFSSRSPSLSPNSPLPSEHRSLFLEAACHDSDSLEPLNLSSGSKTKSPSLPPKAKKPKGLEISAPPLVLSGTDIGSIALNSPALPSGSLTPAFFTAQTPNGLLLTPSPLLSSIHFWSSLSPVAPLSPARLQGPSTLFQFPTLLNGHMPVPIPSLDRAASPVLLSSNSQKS
# In short: as §1
# FEV = biological target: T7, FEV (Homo sapiens, UniProt Q99581 1-238); conditions: protein: recombinant; tags: N-terminal GST; dsDNA, one strand shown
# T7 sequence: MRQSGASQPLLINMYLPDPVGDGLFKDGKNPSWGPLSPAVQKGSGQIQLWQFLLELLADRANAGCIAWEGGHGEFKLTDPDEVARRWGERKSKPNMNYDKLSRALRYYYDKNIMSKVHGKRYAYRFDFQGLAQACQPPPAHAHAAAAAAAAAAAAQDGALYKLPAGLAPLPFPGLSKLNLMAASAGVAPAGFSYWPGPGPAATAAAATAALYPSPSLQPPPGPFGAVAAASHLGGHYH
# In short: as §1
# ETV5 = ETV5 (Homo sapiens, UniProt P41161 1-510); conditions: protein: recombinant; tags: N-terminal GST; dsDNA, one strand shown
# ETV5, sequence (P41161 whole entry): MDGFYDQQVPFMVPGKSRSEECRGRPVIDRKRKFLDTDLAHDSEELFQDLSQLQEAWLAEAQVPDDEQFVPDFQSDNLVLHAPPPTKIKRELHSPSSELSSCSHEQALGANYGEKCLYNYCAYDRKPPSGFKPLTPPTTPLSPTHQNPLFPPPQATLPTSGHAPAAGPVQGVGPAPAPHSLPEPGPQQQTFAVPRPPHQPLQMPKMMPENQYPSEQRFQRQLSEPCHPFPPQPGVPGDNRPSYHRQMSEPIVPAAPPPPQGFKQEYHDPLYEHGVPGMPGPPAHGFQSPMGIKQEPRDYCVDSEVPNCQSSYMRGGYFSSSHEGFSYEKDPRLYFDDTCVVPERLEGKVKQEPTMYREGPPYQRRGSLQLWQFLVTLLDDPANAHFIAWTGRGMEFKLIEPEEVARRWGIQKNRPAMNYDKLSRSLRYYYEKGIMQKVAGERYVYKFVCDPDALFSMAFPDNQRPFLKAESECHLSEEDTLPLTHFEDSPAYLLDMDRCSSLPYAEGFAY
# In short: as §1
# HSF1 = HSF1 (Homo sapiens, UniProt Q00613 1-529); conditions: protein: recombinant; tags: N-terminal GST; chain copies: 3; dsDNA, one strand shown
# HSF1, sequence (Q00613 whole entry): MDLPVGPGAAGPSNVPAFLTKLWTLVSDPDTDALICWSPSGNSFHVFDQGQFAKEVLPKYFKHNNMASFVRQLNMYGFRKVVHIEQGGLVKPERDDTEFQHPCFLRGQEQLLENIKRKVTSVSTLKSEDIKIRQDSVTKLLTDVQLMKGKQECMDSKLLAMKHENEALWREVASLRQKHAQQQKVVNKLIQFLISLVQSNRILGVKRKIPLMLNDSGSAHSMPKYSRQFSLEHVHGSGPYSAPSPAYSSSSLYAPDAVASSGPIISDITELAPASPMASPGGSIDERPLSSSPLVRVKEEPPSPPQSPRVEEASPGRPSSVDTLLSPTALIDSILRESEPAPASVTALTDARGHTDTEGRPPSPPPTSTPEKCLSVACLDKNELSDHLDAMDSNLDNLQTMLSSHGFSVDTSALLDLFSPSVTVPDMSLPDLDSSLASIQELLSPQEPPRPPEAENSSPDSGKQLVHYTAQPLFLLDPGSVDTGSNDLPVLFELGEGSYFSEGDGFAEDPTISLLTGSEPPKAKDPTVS
# In short: as §1
# SPIC = biological target: T8, SPIC (Homo sapiens, UniProt Q8N5J4 1-248); conditions: protein: recombinant; tags: N-terminal GST; dsDNA, one strand shown
# T8 sequence: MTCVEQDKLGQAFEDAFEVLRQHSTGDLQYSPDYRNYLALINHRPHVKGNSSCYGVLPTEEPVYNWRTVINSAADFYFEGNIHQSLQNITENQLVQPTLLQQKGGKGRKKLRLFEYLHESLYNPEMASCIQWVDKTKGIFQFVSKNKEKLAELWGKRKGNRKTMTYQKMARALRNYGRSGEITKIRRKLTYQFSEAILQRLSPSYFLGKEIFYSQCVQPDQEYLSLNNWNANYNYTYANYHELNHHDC
# In short: as §1
# ELF4 = ELF4 (Homo sapiens, UniProt Q99607 1-663); conditions: protein: recombinant; tags: N-terminal GST; dsDNA, one strand shown
# ELF4, sequence (Q99607 whole entry): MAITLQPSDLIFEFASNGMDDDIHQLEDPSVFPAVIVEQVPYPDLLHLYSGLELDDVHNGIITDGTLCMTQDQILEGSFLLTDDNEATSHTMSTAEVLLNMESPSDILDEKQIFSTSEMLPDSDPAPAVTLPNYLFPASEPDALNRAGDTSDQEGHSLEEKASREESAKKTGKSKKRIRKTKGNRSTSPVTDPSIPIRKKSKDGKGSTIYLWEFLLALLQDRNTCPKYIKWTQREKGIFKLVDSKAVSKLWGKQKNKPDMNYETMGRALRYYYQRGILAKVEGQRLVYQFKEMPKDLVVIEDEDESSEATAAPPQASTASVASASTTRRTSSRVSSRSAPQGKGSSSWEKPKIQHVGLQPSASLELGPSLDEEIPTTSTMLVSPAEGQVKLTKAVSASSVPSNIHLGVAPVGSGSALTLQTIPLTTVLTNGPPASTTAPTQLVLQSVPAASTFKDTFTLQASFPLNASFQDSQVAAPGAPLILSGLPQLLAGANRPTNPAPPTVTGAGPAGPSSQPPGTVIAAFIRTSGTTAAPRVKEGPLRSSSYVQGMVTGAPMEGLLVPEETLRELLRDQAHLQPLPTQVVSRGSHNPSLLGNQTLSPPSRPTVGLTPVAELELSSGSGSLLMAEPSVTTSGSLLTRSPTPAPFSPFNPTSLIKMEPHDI
# In short: as §1
# ELK4 = biological target: T9, ELK4 (Homo sapiens, UniProt P28324-2 1-405); conditions: protein: recombinant; tags: N-terminal GST; dsDNA, one strand shown
# T9 sequence: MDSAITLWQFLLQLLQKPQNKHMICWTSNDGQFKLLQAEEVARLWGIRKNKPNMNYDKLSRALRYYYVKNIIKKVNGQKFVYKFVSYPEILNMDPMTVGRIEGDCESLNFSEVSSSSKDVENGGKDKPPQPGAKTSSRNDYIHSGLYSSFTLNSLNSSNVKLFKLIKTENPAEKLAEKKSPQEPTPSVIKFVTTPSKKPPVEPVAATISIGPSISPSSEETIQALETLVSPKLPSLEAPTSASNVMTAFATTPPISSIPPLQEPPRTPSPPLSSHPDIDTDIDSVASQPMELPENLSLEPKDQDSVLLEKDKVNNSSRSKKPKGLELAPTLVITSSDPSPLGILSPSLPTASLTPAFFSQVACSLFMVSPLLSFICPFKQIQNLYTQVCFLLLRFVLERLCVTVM
# In short: as §1
# ETV2 = biological target: T10, ETV2 (Homo sapiens, UniProt O00321 1-342); conditions: protein: recombinant; tags: N-terminal GST; dsDNA, one strand shown
# T10 sequence: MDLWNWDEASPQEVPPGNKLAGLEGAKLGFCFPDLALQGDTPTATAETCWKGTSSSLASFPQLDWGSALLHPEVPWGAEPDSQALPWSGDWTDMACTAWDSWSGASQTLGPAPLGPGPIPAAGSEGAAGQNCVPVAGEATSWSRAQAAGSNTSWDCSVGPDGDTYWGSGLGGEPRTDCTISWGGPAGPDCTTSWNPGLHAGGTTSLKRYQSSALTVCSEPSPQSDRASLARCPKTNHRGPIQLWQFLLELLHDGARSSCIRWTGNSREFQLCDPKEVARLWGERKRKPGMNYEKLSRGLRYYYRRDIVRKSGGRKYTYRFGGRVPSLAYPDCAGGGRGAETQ
# In short: as §1
# ELF3 = biological target: T11, ELF3 (Homo sapiens, UniProt P78545 1-371); conditions: protein: recombinant; tags: N-terminal GST; dsDNA, one strand shown
# T11 sequence: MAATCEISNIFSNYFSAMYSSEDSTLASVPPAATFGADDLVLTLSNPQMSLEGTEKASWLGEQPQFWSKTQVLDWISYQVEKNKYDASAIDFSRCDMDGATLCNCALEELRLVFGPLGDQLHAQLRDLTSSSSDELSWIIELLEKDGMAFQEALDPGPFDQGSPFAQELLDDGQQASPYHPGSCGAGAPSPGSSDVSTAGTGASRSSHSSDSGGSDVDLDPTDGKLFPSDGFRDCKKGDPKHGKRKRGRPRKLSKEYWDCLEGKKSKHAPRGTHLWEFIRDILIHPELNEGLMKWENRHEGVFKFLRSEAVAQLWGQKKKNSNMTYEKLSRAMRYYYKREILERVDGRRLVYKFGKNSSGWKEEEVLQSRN
# In short: as §1
# CRX = CRX (Homo sapiens, UniProt O43186 1-299); conditions: protein: recombinant; tags: N-terminal GST; dsDNA, one strand shown
# CRX, sequence (O43186 whole entry): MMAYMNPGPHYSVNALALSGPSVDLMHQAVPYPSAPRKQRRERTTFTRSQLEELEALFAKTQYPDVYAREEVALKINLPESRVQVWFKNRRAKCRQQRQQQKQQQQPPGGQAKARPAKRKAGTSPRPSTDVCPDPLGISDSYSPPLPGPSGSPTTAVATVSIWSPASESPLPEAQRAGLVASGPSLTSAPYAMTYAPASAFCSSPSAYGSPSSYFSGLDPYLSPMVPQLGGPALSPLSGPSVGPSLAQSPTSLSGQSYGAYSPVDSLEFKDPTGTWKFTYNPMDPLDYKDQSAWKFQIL
# In short: as §1
# ETV1 = ETV1 (Homo sapiens, UniProt P50549 1-477); conditions: protein: recombinant; tags: N-terminal GST; dsDNA, one strand shown
# ETV1, sequence (P50549 whole entry): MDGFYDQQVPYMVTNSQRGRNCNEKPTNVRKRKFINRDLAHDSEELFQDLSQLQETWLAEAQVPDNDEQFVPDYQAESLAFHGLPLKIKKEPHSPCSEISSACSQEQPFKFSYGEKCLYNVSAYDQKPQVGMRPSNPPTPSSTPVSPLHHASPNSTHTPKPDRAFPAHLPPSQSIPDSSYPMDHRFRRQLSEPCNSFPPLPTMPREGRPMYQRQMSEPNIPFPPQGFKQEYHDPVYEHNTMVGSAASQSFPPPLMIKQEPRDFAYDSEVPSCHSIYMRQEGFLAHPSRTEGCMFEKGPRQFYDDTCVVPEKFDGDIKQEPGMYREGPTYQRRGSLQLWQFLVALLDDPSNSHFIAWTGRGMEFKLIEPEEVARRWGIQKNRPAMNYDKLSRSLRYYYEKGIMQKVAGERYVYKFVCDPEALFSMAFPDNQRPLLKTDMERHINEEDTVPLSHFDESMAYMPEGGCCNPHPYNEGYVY
# In short: as §1
sequence,measurement,setting,value
TCTCGC,binding signal,FLI1,"1.82 fold enrichment (6-mer frequency, TF over GST control)"
same,binding signal,ELK1,"1.75 fold enrichment (6-mer frequency, TF over GST control)"
same,binding signal,GABPA,"1.88 fold enrichment (6-mer frequency, TF over GST control)"
same,binding signal,ERG,"1.72 fold enrichment (6-mer frequency, TF over GST control)"
same,binding signal,ELF1,"1.77 fold enrichment (6-mer frequency, TF over GST control)"
same,binding signal,EHF,"1.65 fold enrichment (6-mer frequency, TF over GST control)"
same,binding signal,SPI1,"1.69 fold enrichment (6-mer frequency, TF over GST control)"
same,binding signal,SPIB,"1.64 fold enrichment (6-mer frequency, TF over GST control)"
same,binding signal,ELK3,"1.72 fold enrichment (6-mer frequency, TF over GST control)"
same,binding signal,FEV,"1.64 fold enrichment (6-mer frequency, TF over GST control)"
same,binding signal,ETV5,"1.6 fold enrichment (6-mer frequency, TF over GST control)"
same,binding signal,HSF1,"2.5 fold enrichment (6-mer frequency, TF over GST control)"
same,binding signal,SPIC,"1.4 fold enrichment (6-mer frequency, TF over GST control)"
same,binding signal,ELF4,"1.75 fold enrichment (6-mer frequency, TF over GST control)"
same,binding signal,ELK4,"1.76 fold enrichment (6-mer frequency, TF over GST control)"
same,binding signal,ETV2,"1.96 fold enrichment (6-mer frequency, TF over GST control)"
same,binding signal,ELF3,"1.88 fold enrichment (6-mer frequency, TF over GST control)"
same,binding signal,CRX,"1.84 fold enrichment (6-mer frequency, TF over GST control)"
same,binding signal,ETV1,"1.75 fold enrichment (6-mer frequency, TF over GST control)"
